Laboratory results as given in ChEMBL document CHEMBL1157539, “Thousands of chemical starting points for antimalarial lead identification” (Nature, 2010).
Several values for one entry are separate records, joined by “and”; a condition that tells them apart may be missing. Equal values may be shown once.

Key:
Format in all cases: functional
[1] = system: Plasmodium falciparum; assay: GSK_TCMDC: Inhibition of Plasmodium falciparum 3D7 in whole red blood cells, using parasite LDH activity as an index of growth. Test compounds present at 2uM
[2] = system: Plasmodium falciparum; assay: GSK_TCMDC: Inhibition of Plasmodium falciparum Dd2 in whole red blood cells, using parasite LDH activity as an index of growth. Test compounds present at 2uM
[3] = system: HepG2; assay: GSK_TCMDC: Percent inhibition of human HepG2 cell line. Test compounds present at 10uM.

| Compound | Inhibition [1] | Inhibition [2] | Inhibition [3] |
| --- | --- | --- | --- |
| O=C(/C=C/c1ccc(Cl)c(Cl)c1)Nc1cccc(CN2CCC(c3c[nH]c4ccccc34)CC2)c1 | 99% | 91% | 15% |
| CCN1CC=C(c2c[nH]c3ccccc23)CC1 | 84% | 58% | 27% |
| COc1ccc2nc(-c3ccc(F)cc3)cc([C@@H](O)[C@@H]3C[C@@H]4CCN3CC4C=NO)c2c1 (some centres undefined) | 100% | 94% | 14% |
| O=C(/C=C/c1ccc(C(F)(F)F)cc1)NC1CCC(CN2CCC(c3c[nH]c4ccccc34)CC2)CC1 (centres undefined) | 100% and 98% | 100% and 97% | 73% and 42% |
| O=C(NC1CCC(CN2CCC(c3c[nH]c4ccccc34)CC2)CC1)c1csc(-c2ccc(C(F)(F)F)cc2Cl)n1 (centres undefined) | 99% | 75% | 32% |
| CC(C)CNCc1cccc(-c2cccc(CN(C(=O)c3cccs3)C3CCN(Cc4ccccc4)CC3)c2)c1.O=C(O)C(F)(F)F | 90% | 36% | 14% |
| CC(Cc1ccc(OCc2ccccc2)c(Cl)c1)NCC(O)c1cccc(C(F)(F)F)c1 (centres undefined) | 97% | 95% | 0% |
| Cc1ccc(CC(C)(C)NCC(O)c2cccc(C(F)(F)F)c2)cc1.O=C(O)/C=C/C(=O)O (centres undefined) | 97% | 92% | 19% |
| Cc1ccc(CC(C)NCC(O)c2cccc(C(F)(F)F)c2)c(C)c1.Cl (centres undefined) | 99% | 99% | 3% |
| O=C(/C=C/c1ccc(Cl)c(Cl)c1)N1CCC(CN2CCC(c3c(-c4ccc(F)cc4)[nH]c4ccccc34)CC2)CC1 | 100% | 98% | 19% |
| O=C(/C=C/c1cc(F)cc(C(F)(F)F)c1)N1CCC(CN2CCC(c3c[nH]c4ccccc34)CC2)CC1 | 100% | 74% | 32% |
| CC[C@H]1CN2CC[C@@H]1C[C@H]2[C@H](O)c1cc(N2CCC(c3ccccc3)CC2)nc2ccc(OC)cc12 | 99% | 98% | 45% |
| O=C(/C=C/c1cccc(Cl)c1)NC1CCC(CN2CCC(c3c[nH]c4ccccc34)CC2)CC1 (centres undefined) | 100% | 82% and 55% | 35% and 42% |
| CC[C@H]1CN2CC[C@H]1C[C@H]2[C@H](O)c1cc(-c2cccc(F)c2)nc2ccc(OC)cc12.Cl | 99% | 97% | 34% |
| CCCCC/C=C/C(=O)NC1CCC(CN2CCC(c3c[nH]c4ccccc34)CC2)CC1 (centres undefined) | 87% | 11% | 19% |
| CN(C)c1cccc(NC(=O)NC2N=C(c3ccccc3)c3ccccc3N(CC(=O)N(C)c3ccccc3)C2=O)c1 (centres undefined) | 99% | 80% | 1% |
| CN(C)c1cccc(NC(=O)N[C@H]2N=C(c3ccccc3)c3ccccc3N(CC(=O)N3CCCC3)C2=O)c1 | 98% | 98% | 0% |
| COc1ccc(O)c(CN2CCN(c3cc(C)ccc3C)CC2)c1 | 90% | 86% | 7% |
| CCN1CCC2(c3cccc(OC)c3)Cc3nc4ccccc4c(-c4ccccc4)c3CC2C1 (centres undefined) | 99% | 98% | 0% |
| O=C(C=Cc1ccccc1C(F)(F)F)NC1CCC(CN2CCC(c3c[nH]c4ccccc34)CC2)CC1 (centres undefined) | 100% | 90% and 47% | 47% and 73% |

| Compound | Inhibition [1] | Inhibition [2] | Inhibition [3] |
| --- | --- | --- | --- |
| NCc1cccc(-c2cccc(CN(C(=O)Nc3ccccc3)C3CCN(Cc4ccccc4)CC3)c2)c1.O=C(O)C(F)(F)F | 99% | 8% | 3% |
| Cl.O=C(CNC1CCCCC1)c1ccc(O)c(O)c1 | 100% | 99% | 61% |
| C=C[C@H]1CN2CC[C@H]1C[C@H]2[C@H](OS(=O)(=O)O)c1ccnc2ccccc12 | 99% | 15% | 8% |
| CC(Cc1ccc(NC(=O)CCNCc2ccccc2)cc1)NCCc1cccc(Cl)c1 (centres undefined) | 100% | 100% | 100% |
| O=C(/C=C/c1cccc(F)c1)NC1CCC(CN2CCC(c3c[nH]c4ccccc34)CC2)CC1 (centres undefined) | 99% and 98% | 28% and 31% | 39% and 35% |
| CCCCCCCc1cc(=O)c2ccccc2[nH]1 | 96% | 94% | 5% |
| O=C(O)c1ccc2nc(-c3ccc(-c4ccccc4)cc3)n(C3CCN(Cc4ccc(-c5ncc[nH]5)cc4)CC3)c2c1 | 91% | 99% | 3% |
| COc1cc2nc(N(C)C3CCN(Cc4ccccc4)CC3)nc(N)c2cc1OC | 99% | 93% | 19% |
| O=C(Nc1ccccc1OC(F)(F)F)NC1CCC(CN2CCC(c3c[nH]c4ccccc34)CC2)CC1 (centres undefined) | 100% and 99% | 60% and 70% | 33% and 35% |
| CCC1CN2CCc3cc(OC)c(OC)cc3C2CC1CC1NCCc2c1[nH]c1ccc(O)cc21 (centres undefined) | 99% | 100% | 45% |
| Cc1nc(C)c(-c2ccc(Oc3ccc(OC(F)(F)F)cc3)cc2)c(OC(=O)N(CCNC(C)C)C(C)C)c1Br.Cl | 98% | 97% | 35% |
| COc1ccccc1CNCC(O)c1cc(C(F)(F)F)ccc1C(F)(F)F (centres undefined) | 100% | 95% | 10% |
| O=C(/C=C/c1ccccc1Cl)NC1CCC(CN2C3CCC2CC(c2c[nH]c4ccccc24)C3)CC1 (centres undefined) | 100% | 98% | 56% |
| COc1ccc2[nH]cc(C3CC4CCC(C3)N4CCC3CCN(C(=O)/C=C/c4ccc(Cl)c(Cl)c4)CC3)c2c1 (centres undefined) | 100% | 80% | 38% |
| C/C=C1/CN2CC[C@H]1C[C@H]2[C@H](O)c1ccnc2ccc(O)cc12 | 99% | 11% | 0% |
| Cc1cc(N(C)C2CCN(C)CC2)nc(Nc2ccc(Cl)cc2)n1 | 98% | 90% | 15% |
| O=C(NC1CCC(CN2CCC(c3c[nH]c4ccccc34)CC2)CC1)c1cnn(-c2ccccc2)c1-c1ccccc1Cl (centres undefined) | 95% | 11% | 66% |
| Cc1ccc(CC(C)NC[C@H](O)c2cccc(Cl)c2)cc1 (some centres undefined) | 93% | 64% | 0% |
| O=P(O)(O)Oc1c(Br)cc(Br)cc1-c1cc(Br)cc(Br)c1O [BROMOFENOFOS] | 97% | 0% | 10% |
| Cc1c2ccncc2c(C)c2c1[nH]c1ccccc12 [ELLIPTECINE] | 95% | 97% | 38% |

| Compound | Inhibition [1] | Inhibition [2] | Inhibition [3] |
| --- | --- | --- | --- |
| Cc1cc(NC(=O)[C@@H](Nc2ccc(C#N)c3ccccc23)C2CCCCC2)ccc1F.O=C(O)C(F)(F)F | 95% | 83% | 10% |
| CCOc1ccc(Br)cc1/C=C/C(=O)Nc1ccc2c(c1)C1CCC2N1C.O=C(O)C(F)(F)F (centres undefined) | 89% | 26% | 60% |
| CC(Cc1ccc([N+](=O)[O-])cc1)NCC(O)c1cccc(C(F)(F)F)c1 (centres undefined) | 98% | 92% | 0% |
| COc1ccc(OC)c(CNCC(O)c2cc(C(F)(F)F)cc(C(F)(F)F)c2)c1 (centres undefined) | 92% | 100% | 7% |
| COC(=O)c1ccc(CC(C)NCC(O)c2cccc(C(F)(F)F)c2)cc1.Cl (centres undefined) | 97% | 87% | 0% |
| CC[C@H]1CN2CC[C@H]1C[C@H]2[C@H](O)c1cc(-c2ccc(C)cc2)nc2ccc(OC)cc12.Cl | 99% | 99% | 22% |
| CCOc1ccc2nccc([C@@H](O)[C@@H]3C[C@@H]4CCN3C[C@@H]4CC)c2c1.Cl [ETHYLHYDROCUPREINE HYDROCHLORIDE] | 98% | 99% | 24% |
| CNCCN(C)C(=O)Oc1c(Cl)c(C)nc(C)c1-c1ccc(Oc2ccc(OC(F)(F)F)cc2)cc1.Cl | 97% | 96% | 0% |
| Cc1ccc(C)c(C=CC(=O)NC2CCC(CN3CCC(c4c[nH]c5ccccc45)CC3)CC2)c1 (centres undefined) | 100% | 55% and 80% | 46% and 38% |
| CC(Cc1ccc(Oc2ccc(Cl)cc2)cc1)NCC(O)c1cccc(Cl)c1 (centres undefined) | 99% | 98% | 3% |
| O=C(NC1CCC(CN2CCC(c3c[nH]c4ccccc34)CC2)CC1)c1cc(-c2ccccc2Cl)n(-c2cccc(Cl)c2)n1 (centres undefined) | 95% | 24% | 58% |
| Cc1cc(N(C)C2CCN(C)CC2)nc(Nc2ccc(Br)cc2)n1 | 100% | 92% | 0% |
| Cn1nc(-c2ccc(S(=O)(=O)NC3CCC(CN4CCC(c5c[nH]c6ccccc56)CC4)CC3)s2)cc1C(F)(F)F (centres undefined) | 96% and 98% | 24% and 29% | 35% and 38% |
| CN(C)CCC(=O)c1ccccc1.Cl | 100% | 5% | 11% |
| CC(Cc1ccc(OCCOc2ccccc2)cc1)NCC(O)c1cccc(C(F)(F)F)c1 (centres undefined) | 91% | 76% | 16% |
| C=C[C@H]1CN2CC[C@H]1C[C@H]2[C@H](O)c1ccnc2ccccc12 [CINCHONIDINE] | 100% | 3% | 9% |
| COc1cccc(CN2CCC(CCOC(c3ccccc3)c3ccccc3)CC2)c1O | 97% | 99% | 33% |
| FC(F)(F)c1ccc(NC(=S)NC2CCC(CN3CCC(c4c[nH]c5ccccc45)CC3)CC2)cc1 (centres undefined) | 100% | 100% and 99% | 65% and 92% |
